Results: ChEMBL document CHEMBL1201862, “PubChem BioAssay data set” (2004)
Hit rate of the full screen: of about 400,000 compounds, about 2,100 (0.53%) were called active. About 14% were inconclusive and are not listed. The rule behind the calls is not given here. For the sample, actives were picked, then their nearest neighbours and some compounds at random.

Molecular target: Ataxin-2 (Homo sapiens) (UniProt Q99700)
Test: qHTS for Inhibitors of ATXN expression.
Assay type: functional

Ataxin-2 (Homo sapiens), sequence (Q99700 whole entry): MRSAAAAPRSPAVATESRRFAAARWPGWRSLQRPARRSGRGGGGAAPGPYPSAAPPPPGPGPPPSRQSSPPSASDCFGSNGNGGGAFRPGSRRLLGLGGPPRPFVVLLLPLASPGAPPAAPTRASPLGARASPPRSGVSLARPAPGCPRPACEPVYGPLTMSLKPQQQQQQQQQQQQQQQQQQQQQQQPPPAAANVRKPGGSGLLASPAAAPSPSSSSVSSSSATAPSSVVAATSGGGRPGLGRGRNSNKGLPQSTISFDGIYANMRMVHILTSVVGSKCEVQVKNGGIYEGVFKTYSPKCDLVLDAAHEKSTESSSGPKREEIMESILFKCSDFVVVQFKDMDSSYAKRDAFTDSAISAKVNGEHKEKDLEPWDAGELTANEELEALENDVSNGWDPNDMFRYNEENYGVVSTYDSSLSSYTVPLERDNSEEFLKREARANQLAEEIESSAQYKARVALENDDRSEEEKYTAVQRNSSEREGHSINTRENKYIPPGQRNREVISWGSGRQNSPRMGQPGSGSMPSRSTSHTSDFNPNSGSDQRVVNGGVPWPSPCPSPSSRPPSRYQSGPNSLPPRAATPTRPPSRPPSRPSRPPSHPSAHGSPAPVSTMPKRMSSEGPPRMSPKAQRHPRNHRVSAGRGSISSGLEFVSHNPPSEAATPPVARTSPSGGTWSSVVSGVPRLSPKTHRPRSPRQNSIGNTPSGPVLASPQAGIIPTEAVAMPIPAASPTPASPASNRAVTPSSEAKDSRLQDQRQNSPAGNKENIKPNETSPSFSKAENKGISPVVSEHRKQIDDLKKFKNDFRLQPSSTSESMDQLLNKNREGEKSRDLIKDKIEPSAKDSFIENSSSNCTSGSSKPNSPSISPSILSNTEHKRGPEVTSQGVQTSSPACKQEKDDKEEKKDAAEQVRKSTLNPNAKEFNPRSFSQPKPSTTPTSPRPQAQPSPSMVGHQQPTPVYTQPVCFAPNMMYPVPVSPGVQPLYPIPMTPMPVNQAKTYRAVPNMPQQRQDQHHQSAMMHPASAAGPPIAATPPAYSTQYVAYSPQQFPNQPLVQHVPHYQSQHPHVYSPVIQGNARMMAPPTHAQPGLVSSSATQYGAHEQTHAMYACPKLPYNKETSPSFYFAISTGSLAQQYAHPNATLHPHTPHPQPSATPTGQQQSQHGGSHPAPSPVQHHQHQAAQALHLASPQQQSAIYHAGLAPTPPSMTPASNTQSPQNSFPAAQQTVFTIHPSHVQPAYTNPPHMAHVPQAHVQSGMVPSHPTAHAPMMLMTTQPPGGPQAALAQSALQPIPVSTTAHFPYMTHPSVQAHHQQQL

| Compound | Potency |
| --- | --- |
| CC(=O)c1cccc(NC(=O)c2ccccc2-c2ccccc2C(=O)O)c1 | inactive |
| COc1ccc(Cc2nnc(S)n2NC(=O)Nc2ccc(C)cc2)cc1 | inactive |
| Cc1occc1C(=O)N/N=C/c1cccc2ccccc12 | inactive |
| O=S(=O)(Nc1cccc(-c2nc3cccnc3s2)c1)c1ccc2c(c1)CCCC2 | inactive |
| COc1cccc2c(=O)c3c(cnn3C)n(C)c12 | inactive |
| Cc1sc2nc(-c3ccccn3)nc(O)c2c1-c1ccccc1 | inactive |
| CCN(CC)c1ccc2cc(S(=O)(=O)c3ccc(Cl)cc3)c(=O)oc2c1 | inactive |
| OCC1(CC2CCCCO2)CCN(Cc2ccccc2-c2ccco2)CC1 (stereo not given) | inactive |
| C=CCn1c2ccccc2c2nnc(SCCCn3c(=O)[nH]c4ccccc43)nc21 | 39.8 µM (active) |
| O=S(=O)(Oc1ccc(Cl)cc1)c1cccc2cccnc12 | inactive |
| COCC(C)n1c(SCc2nc(O)c3ccccc3n2)nc2ccccc2c1=O (stereo not given) | inactive |
| CN[C@H]1C[C@H]2c3[nH]c4ccc(-c5cccc(C)c5)cc4c3CCN2C[C@H]1[C@H](C)O | 39.8 µM (active) |
| CCc1ccc(-c2cc(C(F)(F)F)n3nc(C(=O)Nc4c(C)nn(Cc5ccccc5Cl)c4C)cc3n2)s1 | inactive |
| O=C1C=CC(=O)N1CCCCCCN1C(=O)C=CC1=O | 25.1 µM (active) |
| CCOC(=O)C1=CN(CC2CCCO2)C=C(C(=O)OCC)C1c1ccccc1C(F)(F)F (stereo not given) | inactive |
| O=C(COC(=O)c1ccc2ccccc2c1)NCCCc1ccccc1 | inactive |
| CC(=O)Nc1ccc(S(=O)(=O)N2CCN(C(=O)C3COc4ccccc4O3)CC2)cc1 (stereo not given) | inactive |
| COc1ccc(-c2nc3ccc(NS(=O)(=O)c4ccc(C)cc4)cc3o2)cc1 | 39.8 µM (active) |
| COc1ccc(CCC(C)NCCc2ccc(Cl)cc2Cl)cc1 (stereo not given) | 39.8 µM (active) |
| O=C(CN1C(=O)NC(Cc2c[nH]c3ccccc23)C1=O)Nc1cccc(S(=O)(=O)N2CCCC2)c1 (stereo not given) | inactive |
| N#Cc1c(C(F)(F)F)cc(-c2cccs2)nc1N1CCCCC1 | inactive |
| COC(=O)c1ccc(NC(=O)c2cccc(C)c2)cc1 | inactive |

| Compound | Potency |
| --- | --- |
| CCOC(=O)c1cc2c(=O)n3ccccc3nc2n(Cc2ccco2)/c1=N\C(=O)c1cccc(Br)c1 | inactive |
| COc1ccc(-c2noc(CSc3nnc(Cc4ccccc4)n3-c3cccc(C)c3)n2)cc1 | 39.8 µM (active) |
| O=C(N/N=C/c1cccnc1)c1ccccc1OCc1ccc(Br)cc1 | inactive |
| Oc1nccc(SCc2ccc(Cl)cc2Cl)n1 | inactive |
| O=C(c1nc(-c2ccc(Cl)cc2)n2c1CCCCC2)N1CCN(c2ccc(F)cc2)CC1 | 22.4 µM (active) |
| CC(=O)N1CCSc2ccc(S(=O)(=O)N3CCC(C)CC3)cc21 | inactive |
| C=CCc1c(O)c(CC)cc2c(C)cc(=O)oc12 | inactive |
| COCCNc1c2c(c(C#N)c3nc4ccccc4n13)CCCC2 | inactive |
| CC(NC(=O)c1cc2c(=O)n3ccccc3nc2n(C(C)C)c1=N)c1ccccc1 (stereo not given) | inactive |
| Cc1ccccc1CN1CCN(C(=O)c2ccc(S(=O)(=O)NCc3ccco3)cc2)CC1 | inactive |
| O=S(=O)(NCCc1ccc(F)cc1)c1cccc2cccnc12 | inactive |
| Cc1ccc(N2C(=O)c3cccc4c(N5CCN(C)CC5)ccc(c34)C2=O)c2cccnc12 | inactive |
| C=C1CC(COc2ccc3c(C)c(Cl)c(=O)oc3c2)(c2ccccc2)OC1=O (stereo not given) | 9.47 µM (active) |
| O=C(NCC1CCCO1)c1nn2c(C(F)(F)F)cc(-c3cccs3)nc2c1Br (stereo not given) | inactive |
| COc1ccc(-c2nc3ccc(C)cn3c2Cc2ccc(C)cc2)cc1OC | 20 µM (active) |
| CC(=O)c1cccc(NC(=O)CC2SC(N/N=C/c3ccccc3)=NC2=O)c1 (stereo not given) | inactive |
| Cc1cc(NC(=O)CSc2cn(C)c3ccccc23)no1 | inactive |
| Cc1ccc2nc(N3CCN(C=O)CC3)nc(-c3ccccc3)c2c1 | inactive |
| CCCCN1C(=O)C2Cc3c([nH]c4ccccc34)CN2C1=S (stereo not given) | inactive |
| CCOc1ccccc1NC(=O)Cn1ncc2ccc([N+](=O)[O-])cc21 | inactive |
| COc1ccc(CN2C(=O)c3cccnc3C2=O)cc1S(=O)(=O)N1CCOc2ccc(C)cc21 | inactive |
| O=C(Cc1ccccc1)Nc1cc([N+](=O)[O-])ccc1N1CCOCC1 | inactive |

| Compound | Potency |
| --- | --- |
| Nc1c(N(CCC2=CCCCC2)C(=O)COc2ccc(F)cc2Cl)c(=O)[nH]c(=O)n1Cc1ccccc1 | 11.9 µM (active) |
| O=C(CCC(=O)c1cccs1)NC1CCCCCC1 | inactive |
| CCN(CC)c1ccc(/C=c2\sc3nc4ccccc4n3c2=O)c(O)c1 | inactive |
| CC(OC(=O)c1ccccc1O)C(=O)Nc1ccc(Cl)cn1 (stereo not given) | inactive |
| O=C(COC(=O)/C=C/c1ccccc1)NCCC1=CCCCC1 | inactive |
| CCCCCCSc1ccc(-c2nc3cnccn3c2NC2CCCCC2)cc1 | inactive |
| O=C(NC1CCCC1)c1cc2c(=O)n3ccccc3nc2s1 | inactive |
| CCCCCCn1c(=O)n2n(c1=O)[C@@H]1CN(S(=O)(=O)c3ccc(C)cc3)C[C@]1(O)[C@@H](OC(=O)NCc1ccccc1F)C2 | 35.5 µM (active) |
| CC[C@@H](C)[C@H](CN[C@H](CNC)C(C)C)NC[C@@H](C)c1ccc(CC(C)C)cc1 | 22.4 µM (active) |
| CCC[C@H](CN[C@@H](CNC)[C@H](C)CC)NCCc1cc(C(F)(F)F)cc(C(F)(F)F)c1 | 25.1 µM (active) |
| CC(C)C[C@H](NC(=O)c1[nH]cnc1C(=O)NCCCCCNC(=O)OC(C)(C)C)C(=O)OC(C)(C)C | 35.5 µM (active) |
| O=C(O)c1cc(-c2ccc(/C=C3\NC(=O)N(c4ccc(Cl)cc4)C3=O)o2)ccc1Cl | inactive |
| O=C1c2cccc3c(N4CCCCC4)ccc(c23)C(=O)N1c1ccc(O)cc1 | inactive |
| COCCCNC(=O)CN1C(=O)c2cccc3cccc1c23 | inactive |
| Cc1ccc(S(=O)(=O)N2CCN(C(=O)CCn3cncn3)CC2)cc1C | inactive |
| CC(=O)c1ccc2cccc3c2c1NC(C)=N3 | inactive |
| Cn1nnnc1SCCCNCc1cc(Br)ccc1OCc1ccccc1F | 25.1 µM (active) |
| CC1(C)C(=O)Nc2ccccc2N1C(=O)COC(=O)Cc1ccc(Cl)c(Cl)c1 | inactive |
| O=C(Cc1ccccc1)Nc1ncccc1Cl | inactive |
| O=C(Nc1ccc(NC(=O)C2CC2)nc1)c1cnccn1 | inactive |
| COc1ccc(-c2cc(C(=O)NN)[nH]n2)cc1OC | inactive |
